RAM inhibit – inhibitors of the yeast RAM network; inhibition, % at 50 µM; 190,000 tested, 1.8% active; S. cerevisiae dse1pr::URA3 reporter, 5-FOA growth OD615, 2 d; analog-sensitive cbk1-as2 kinase mutant strain;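 active = inhibition above a set limit, 3 SD over mean compound inhibition, cut at about 8.4% in these data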;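 note: 0% = DMSO-only wells with no growth and 100% = 10 µM 1-NA-PP1 full growth; inhibition rescues growth on 5-FOA so higher OD means more RAM inhibition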
CHOP inh – CHOP inhibition in unfolded protein response | CHO-K1 CHOP-promoter luciferase, tunicamycin-induced, 15-18 h | inhibition, % at 10 µM | 220,000 tested, 3.8% active | AID 2732;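 active = compounds that reduced the stress-induced luciferase reporter signal by more than about 70% of percent inhibition, limit read from the data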;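 note: 0% = tunicamycin plus vehicle and 100% = wells without tunicamycin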
L major viab – reduces viability of Leishmania major promastigotes. resazurin fluorescence viability. inhibition, % at 10 µM. 200,000 tested, 9% active; in the data active = inhibition above about 50%;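 note: promastigotes grown with compound for 44 hours at 28 °C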
WT yeast gro inh – growth inhibition of WT yeast, mitochondrial fusion screen. mitochondrial fusion phenotypic screen, WT strain. inhibition, % at 10 µM. 190,000 tested, 2.1% active. AID 1362; in the data active = inhibition above about 58%; tested in S. cerevisiae
Starred values were filed as active, the others as inactive; . = no result shown. Only some compounds are listed: those with a hit (about 13% of all), similar ones and a draw of the others.

SMILES	RAM inhibit	CHOP inh	L major viab	WT yeast gro inh
COc1ccc(-c2ccnc(SCC(=O)c3ccc(OC)c(OC)c3)n2)cc1	4.7	25.0	-1.8	5.8
O=[N+]([O-])c1cccc(/C=N/n2c(-c3cccnc3)n[nH]c2=S)c1	4.7	1.2	55.0*	-5.8
OC(COc1ccc(CNCc2cccnc2)cc1)CN1CCc2ccccc2C1 (stereo unspecified)	0.5	-31.2	89.5*	-5.6
Cc1ccc(-c2nn3cnnc3c3ccccc23)cc1	0.4	0.7	-0.8	16.6
CCOC(=O)C1=C(O)/C(=C/c2ccccn2)SC1=Nc1ccc(Cl)cc1	4.4	29.9	65.3*	20.9
COC(=O)CSc1nc(-c2ccccc2)cc(-c2ccco2)c1C#N	9.7*	15.5	12.4	-1.4
Cc1ccccc1OCC(=O)NCCC1=CCCCC1	-0.4	-31.5	8.2	9.0
O=C(CCCOc1ccc(Cl)cc1Cl)NCCCn1ccnc1	1.2	17.2	65.7*	3.3
COc1cc(/C=C/C(=O)Nc2nc3ccc(S(=O)(=O)NC(C)C)cc3s2)cc(OC)c1OC	3.0	11.0	22.2	-0.3
Fc1ccc(/C=C\c2nccc3c2[nH]c2ccccc23)cc1	1.1	90.3*	32.0	70.3
CCOc1ccc(C2C(C(=O)/C=C/c3ccco3)=C(O)C(=O)N2CCN2CCOCC2)cc1OC (stereo unspecified)	0.1	7.0	-3.7	8.7
C/C(=N\Nc1ccc(Cl)c(C(=O)O)c1)c1ccc[nH]1	.	-3.7	.	.
O=C(CN1C(=O)CCC1=O)Nc1ccc(Cc2ccc(NC(=O)CN3C(=O)CCC3=O)cc2)cc1	-0.2	18.0	-6.0	4.0
C=CCNc1nc(Nc2ccc(-c3nc4ccccc4o3)cc2)nc(N2CCOCC2)n1	6.8	18.2	98.3*	-15.5
CC(Oc1ccccc1F)C(=O)NCCN1CCCCC1 (stereo unspecified)	-0.1	73.7*	6.4	-0.7
Cc1ccc(N/C=C/C(=O)c2sc(-c3ccccc3)nc2C)cc1	9.0*	6.2	-4.5	9.1
CCCOCCc1nnc(N)s1	.	9.6	.	.
O=C(CCCCn1c(=O)c2ccccc2n(CC(=O)NC2CCCC2)c1=O)NCc1ccco1	1.7	-15.0	-2.4	-9.7
CCOc1ccc(-n2c(-c3ccccc3)c[n+]3c2CCC3)cc1	0.8	5.7	94.4*	-6.4
CCOC(=O)c1cc(CC)sc1NC(=O)COC(=O)c1cc[n+]([O-])cc1	-0.4	4.7	-2.6	-3.2
N#C/C(=C\c1ccccc1C(F)(F)F)C(=O)Nc1ccccc1	2.5	29.3	1.9	17.4
O=C1CCCC(=O)C1C(=O)C1CCN(S(=O)(=O)c2ccccc2)CC1	-0.6	-1.6	2.8	-0.1
CC1(C)C2CC=C(/C=N/NC(=O)c3ccc(O)cc3)C1C2 (stereo unspecified)	3.2	-3.7	94.4*	0.4
CC(=O)n1cc(Nc2ccc([N+](=O)[O-])cc2)c2ccccc21	1.7	11.5	9.7	-2.8
COc1cccc(C(C(=O)NC(C)(C)C)N(C(=O)CCC(=O)Nc2cc(C)on2)C(C)(C)C)c1OC (stereo unspecified)	-1.5	-7.8	-0.1	-16.1
SMILES	RAM inhibit	CHOP inh	L major viab	WT yeast gro inh
N#CC1(c2ccccc2)CCC(=O)N1Cc1ccccc1 (stereo unspecified)	.	-24.6	.	.
Cc1cc2ccccc2n1CCNC(=O)Cc1cccc2ccccc12	5.8	71.3*	21.1	-2.1
COC(=O)c1ccc(NC(=O)Cc2ccccc2)cc1	2.7	-28.7	76.2*	44.3
COc1ccc(Nc2nc(-c3ccccc3)c3ccccc3n2)cc1	0.9	28.6	34.4	64.0*
Cc1nn(-c2nc(-c3ccco3)cc(C(F)(F)F)n2)c(C)c1Cl	3.5	88.0*	6.2	13.3
CCn1c(SCC(=O)Nc2ccc(Cl)cc2)nc2nc3c(cc2c1=O)CCCC3	4.2	45.7	-3.0	36.4
CN(C)CCN(Cc1ccco1)C(=O)c1cc2c(Cl)nc3ccccc3c2s1	0.6	55.6	91.4*	12.1
COc1ccc2[nH]c3c(c2c1)CCn1c-3nc2ccccc2c1=O	2.2	70.8*	1.5	-3.0
NC(N)=N/N=C/c1ccc(Br)cc1	0.3	-31.0	99.8*	7.7
CCn1c(/C=C/N(C(C)=O)c2ccccc2)[n+](CC)c2ccc(Cl)cc21	2.5	10.2	17.9	1.0
COc1ccc(C(=O)NCCc2nnc(SCC(=O)Nc3ccccc3)n2C)cc1	-1.0	22.5	-2.9	5.9
c1ccc(-c2oc3ncnc(NCCN4CCOCC4)c3c2-c2ccccc2)cc1	0.3	48.5	98.0*	10.5
